Among the data in PubChem BioAssay (EPA / NIEHS) are outcome and AC50 values, retold here.

Assay [1] deals with Oxysterols receptor LXR-beta (Homo sapiens) (UniProt P55055). The assay can be described thus: ATG_LXRb_TRANS: Attagene TRANS-FACTORIAL HepG2 Assay for human Liver X Receptor beta (LXRb) (AID 2282981). The settings on record: HepG2 Attagene TRANS GAL4-LXRb reporter, mRNA. The essentials: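 After 24 h of chemical treatment, transfected HepG2 cells yield total RNA; reporter cDNA is PCR-amplified, FAM-labelled, HpaI-cut and run on capillary electrophoresis. Signal reflects chimeric LXRb-Gal4 activity on GAL4-UAS reporters.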

Assay [2] can be described thus: ATG_GAL4_TRANS: Attagene TRANS-FACTORIAL HepG2 Assay for GAL4 (Internal Marker) (AID 2282976). The note with it: HepG2 Attagene TRANS GAL4 internal marker reporter. The essentials: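 Background-control readout: GAL4-UAS reporter transcript in transiently transfected HepG2 cells after 24 h compound exposure. Measured by RT-PCR, 6-FAM primer extension, HpaI digest and capillary electrophoresis; gain-of-signal fit versus DMSO.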

For assay [3], the target named is Estrogen receptor (Homo sapiens) (UniProt P03372). The assay can be described thus: NVS_NR_hER: NovaScreen (NVS) Nuclear Receptor Binding Assay for human Estrogen Receptor (ER) (AID 2283348). The essentials: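 Cell-free MCF7-derived ER preparation, specific radioligand displaced by test compound, read by scintillation counting 18 h post-dosing. Duplicate single-point 25 uM screen, then concentration-response confirmation; DMSO baseline.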

Assay [4] has as its target human Peroxisome Proliferator-activated Receptor alpha (PPARa), PPARA (gene 5465) (UniProt Q07869). The assay can be described thus: ATG_PPARa_TRANS: Attagene TRANS-FACTORIAL HepG2 Assay for human Peroxisome Proliferator-activated Receptor alpha (PPARa) (AID 2283001). In a few lines:
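Transfected HepG2 cells treated with test chemical for 24 h. RNA isolated, reverse-transcribed with oligo(dT), PCR-amplified, FAM-labelled and HpaI-digested. Fragments sized by capillary electrophoresis; gain-of-signal fit relative to DMSO.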

Assay [5] addresses human Ephrin type-A Receptor 1 (EphA1), EPHA1 (gene 2041) (UniProt P21709). The assay can be described thus: NVS_ENZ_hEphA1: NovaScreen (NVS) Enzymatic Assay for human Ephrin type-A Receptor 1 (EphA1) (AID 2283158).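 Note: activity is signal loss versus DMSO meaning EphA1 kinase inhibition.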 The essentials:
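Cell-free kinase activity with recombinant protein, 1 hour after dosing; product separated by electrophoretic mobility shift, fluorescence read. Primary screen at 25 uM in duplicate; hits run as concentration-response up to 50 uM, relative to DMSO.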

Assay [6] has as its target Oxysterols receptor LXR-alpha (Homo sapiens) (UniProt Q13133). The experiment in a line: ATG_LXRa_TRANS: Attagene TRANS-FACTORIAL HepG2 Assay for human Liver X Receptor alpha (LXRa) (AID 2282980). The settings on record: HepG2 Attagene TRANS reporter, LXRa transactivation. In a few lines:
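HepG2 cells transiently transfected with GAL4-UAS reporter units for chimeric NR-Gal4 proteins, exposed to chemicals for 24 h. Reporter mRNA quantified by RT-PCR and capillary electrophoresis; gain of signal fitted relative to DMSO.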

Assay [7] addresses human Retinoic Acid Receptor gamma (RARg), RARG (gene 5916) (UniProt P13631). The assay can be described thus: ATG_RARg_TRANS: Attagene TRANS-FACTORIAL HepG2 Assay for human Retinoic Acid Receptor gamma (RARg) (AID 2283009). The essentials: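 Readout: reporter transcript levels via RT-PCR, 6-FAM primer-extension labelling, HpaI digestion and capillary electrophoresis. Cells: HepG2 carrying transfected RARg-GAL4 chimera plus UAS reporter set. Dosing 24 h; DMSO negative control.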

Assay [8] addresses human Peripheral-type Benzodiazepine Receptor (PBR), TSPO (gene 706) (UniProt P30536). The assay can be described thus: NVS_MP_hPBR: NovaScreen (NVS) Membrane Protein Assay for human Peripheral-type Benzodiazepine Receptor (PBR) (AID 2283331).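 Note: hits reduce radioligand binding relative to DMSO baseline.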 The essentials:
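Cell-free binding to human colonic membrane preparations measured by filter-based scintillation counting after 1 h. Compounds first run at 25 uM in duplicate, then concentration series for actives; signal loss against DMSO baseline.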

Assay [9] is described as follows: CCTE_Harrill_HTTr_CellCount_MCF7: CCTE's Cell Proliferation Assessment for the High-Throughput Transcriptomics (HTTr) Platform, Harrill Lab (AID 2284012).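 Note: count of Hoechst-stained nuclei per well by high-content imaging in MCF-7 cells; cells exposed to compound for six hours; intended direction is loss of nuclei count meaning fewer cells.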 The essentials:
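Readout: Hoechst nuclear count by high-content imaging. MCF-7, 8-point dilution series, 6 h exposure. Bidirectional fit vs DMSO baseline.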

Assay [10] can be described thus: CCTE_Padilla_ZF_Score.General: CCTE's 144 Hour Post-fertilization zebrafish Assay Score for General Malformation, Padilla Lab (AID 2284411; active = hit-call score of the fitted dose curve at least 0.9, where 1 is the maximum; inactive = score below 0.9). In a few lines: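 Malformation, death and hatching were scored at 6 dpf by two blinded observers under a stereo microscope. Embryos were dosed singly from 6-8 hpf in sealed plates of 10% Hanks' at 26C and rinsed on 5 dpf; DMSO baseline.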

Assay [11] concerns the target human Dopamine Transporter (DAT), SLC6A3 (gene 6531) (UniProt Q01959). The assay can be described thus: NVS_TR_hDAT: NovaScreen (NVS) Transporter Assay for human Dopamine Transporter (DAT) (AID 2283374).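 Note: activity means loss of bound radioligand signal relative to DMSO.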 The essentials:
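Duplicate single-point screening at 25 uM preceded concentration-series follow-up of actives. Binding was measured by competitive displacement of a radioligand from DAT protein, filter-counted by scintillation 1 h after dosing. Decrease relative to DMSO taken as activity.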

The target in assay [12] is Retinoic acid receptor RXR-alpha (Homo sapiens) (UniProt P19793). The assay can be described thus: OT_NURR1_NURR1RXRa_0480: Odyssey Thera (OT) 8-hour HEK293T Protein Complementation Assay for Nurr1/retinoid X receptor (RXR) (AID 2283385). The essentials:
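Read-out: fluorescence from protein-fragment complementation between Nurr1 and RXRα in human HEK293T cells, 8 h after dosing. DMSO served as negative control; increased signal counted as activity.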

The target is the same in assay [13]. The experiment in a line: OT_NURR1_NURR1RXRa_1440: Odyssey Thera (OT) 24-hour HEK293T Protein Complementation Assay for Nurr1/retinoid X receptor (RXR) (AID 2283386). In a few lines: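 Fluorescence PCA read-out; HEK293T; 24 h post-dose; bait/prey fused to reporter fragments; gain-of-signal fit vs DMSO negative control.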
Assay [14] has as its target Peroxisome proliferator-activated receptor gamma (Homo sapiens) (UniProt P37231). The experiment in a line: OT_PPARg_PPARgSRC1_0480: Odyssey Thera (OT) 8-hour Protein-Complementation Assay for Peroxisome Proliferator-activated Receptor Gamma / SRC-1 Co-activator (AID 2283387). The essentials: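 Read-out: 488 nm N/C fluorescence ratio from complemented Venus YFP fragments, ≥350 cells per image, gain-of-signal fitted against DMSO baseline. Fusions of PPARg/SRC-1 with IFP1/IFP2 expressed transiently in HEK293T; compounds applied 8 h.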

For assay [15] the target is unchanged. The assay can be described thus: OT_PPARg_PPARgSRC1_1440: Odyssey Thera (OT) 24-hour Protein-Complementation Assay for Peroxisome Proliferator-activated Receptor Gamma/ SRC-1 Co-activator (AID 2283388). The essentials:
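HEK293T transiently transfected with PPARg/SRC-1 split-Venus YFP fusions 48 h before dosing, then treated 24 h at 37C. Fixed cells imaged; nuclear/cytoplasmic 488 nm fluorescence ratio, gain of signal versus DMSO.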

The nature of assay [16]: ACEA_AR_agonist_AUC_viability: ACEA Biosciences xCELLigence Real-Time Cell Analysis on Androgen Receptor Agonism for Viability (AID 2283775). The essentials:
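Viability endpoint from xCELLigence impedance in 22Rv1 prostate cells at 80 h. Eight-point series, 100 uM maximum final.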

Assay [17] in a line: ACEA_AR_antagonist_AUC_viability: ACEA Biosciences xCELLigence Real-Time Cell Analysis on Androgen Receptor Antagonism for Viability (AID 2283776).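 Note: 22Rv1 human prostate cancer cells growing on impedance electrode plates; area under impedance growth curve at 80 h after dosing as viability; hits lower the growth signal relative to DMSO meaning cytotoxicity.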 The essentials:
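Real-time electrical impedance tracks 22Rv1 proliferation after continuous compound exposure (top 100 uM final, 1:4 steps, 8 concentrations). The 80 h area-under-curve serves as the cytotoxicity readout relative to DMSO.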

For assay [18], the target named is human Phosphodiesterase 10 (PDE10), PDE10A (gene 10846) (UniProt Q9Y233). The experiment in a line: NVS_ENZ_hPDE10: NovaScreen (NVS) Enzymatic Assay for human Phosphodiesterase 10 (PDE10) (AID 2283195). The essentials:
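Fluorescence readout after mobility-shift separation of substrate and product, 1 h reaction with recombinant human enzyme. Single-concentration duplicates at 25 uM, then concentration-response up to 50 uM for chemicals reaching threshold; DMSO baseline.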

The target of assay [19] is Estrogen receptor beta (Homo sapiens) (UniProt Q92731). The experiment in a line: OT_ER_ERbERb_0480: Odyssey Thera (OT) 8-hour HEK293T Protein-Complementation Assay for Estrogen Receptor-beta/-beta Homodimer (AID 2283357).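 Note: active means signal gain over DMSO baseline.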 The essentials:
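ER-beta LBD homodimer PCA stably expressed in HEK293T; 8 h compound exposure, then formaldehyde fixation and Draq5 staining. Gain in nuclear/cytoplasmic fluorescence intensity versus DMSO vehicle, read on laser scanning cytometer.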

Assay [20] shares this target. The assay can be described thus: OT_ER_ERbERb_1440: Odyssey Thera (OT) 24-hour HEK293T Protein-Complementation Assay for Estrogen Receptor-beta/-beta Homodimer (AID 2283380).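 Note: scored as signal increase over DMSO baseline for both agonists and antagonists.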 In a few lines: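 Fluorescence increase, nuclear for agonists or whole-cell for antagonists, relative to DMSO vehicle, quantified by laser scanning cytometer after fixation and Draq5 staining. Readout from 24 h treatment of HEK293T cells carrying complementation-paired ER beta LBD (aa 310-547).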

Inconclusive results are not listed. Calls of active or inactive are those of the source. Rule for the calls, unless noted: active = hit-call score of the fitted dose curve at least 0.9, where 1 is the maximum; inconclusive = response in the unintended direction; inactive = score below 0.9.

Sequence of Oxysterols receptor LXR-beta (Homo sapiens) (P55055 whole entry, looked up, the tested form may be a part): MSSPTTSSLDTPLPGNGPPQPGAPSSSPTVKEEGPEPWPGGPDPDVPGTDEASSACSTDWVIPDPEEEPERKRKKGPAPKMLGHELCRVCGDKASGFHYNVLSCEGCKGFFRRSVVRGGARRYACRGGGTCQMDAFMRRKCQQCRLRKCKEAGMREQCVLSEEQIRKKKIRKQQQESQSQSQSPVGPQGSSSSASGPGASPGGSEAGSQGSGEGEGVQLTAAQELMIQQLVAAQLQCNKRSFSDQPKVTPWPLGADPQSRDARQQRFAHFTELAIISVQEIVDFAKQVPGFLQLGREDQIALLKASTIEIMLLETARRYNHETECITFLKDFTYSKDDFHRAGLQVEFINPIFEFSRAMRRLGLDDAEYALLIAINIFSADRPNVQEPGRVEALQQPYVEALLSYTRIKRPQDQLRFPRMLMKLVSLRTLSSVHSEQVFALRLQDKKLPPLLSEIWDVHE
Sequence of human Retinoic Acid Receptor gamma (RARg), RARG (gene 5916) (P13631 whole entry, looked up, the tested form may be a part): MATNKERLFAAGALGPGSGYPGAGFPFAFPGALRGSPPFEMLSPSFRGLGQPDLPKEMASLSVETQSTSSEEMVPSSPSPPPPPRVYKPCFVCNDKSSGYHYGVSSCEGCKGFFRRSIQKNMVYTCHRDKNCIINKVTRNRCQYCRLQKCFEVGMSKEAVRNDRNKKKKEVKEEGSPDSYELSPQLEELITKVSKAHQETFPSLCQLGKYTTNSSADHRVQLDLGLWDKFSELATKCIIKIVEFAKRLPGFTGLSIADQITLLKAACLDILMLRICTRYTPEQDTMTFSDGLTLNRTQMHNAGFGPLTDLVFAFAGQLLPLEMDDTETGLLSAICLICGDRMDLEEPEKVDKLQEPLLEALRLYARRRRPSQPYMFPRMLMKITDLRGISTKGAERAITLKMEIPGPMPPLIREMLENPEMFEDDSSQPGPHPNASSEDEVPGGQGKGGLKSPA
Sequence of human Peripheral-type Benzodiazepine Receptor (PBR), TSPO (gene 706) (P30536 whole entry, looked up): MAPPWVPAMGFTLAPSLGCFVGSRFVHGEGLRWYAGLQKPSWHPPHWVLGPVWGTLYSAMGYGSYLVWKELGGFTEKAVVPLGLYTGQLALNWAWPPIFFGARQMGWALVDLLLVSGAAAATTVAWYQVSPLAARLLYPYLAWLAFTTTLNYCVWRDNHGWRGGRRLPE
Sequence of Retinoic acid receptor RXR-alpha (Homo sapiens) (P19793 whole entry, looked up, the tested form may be a part): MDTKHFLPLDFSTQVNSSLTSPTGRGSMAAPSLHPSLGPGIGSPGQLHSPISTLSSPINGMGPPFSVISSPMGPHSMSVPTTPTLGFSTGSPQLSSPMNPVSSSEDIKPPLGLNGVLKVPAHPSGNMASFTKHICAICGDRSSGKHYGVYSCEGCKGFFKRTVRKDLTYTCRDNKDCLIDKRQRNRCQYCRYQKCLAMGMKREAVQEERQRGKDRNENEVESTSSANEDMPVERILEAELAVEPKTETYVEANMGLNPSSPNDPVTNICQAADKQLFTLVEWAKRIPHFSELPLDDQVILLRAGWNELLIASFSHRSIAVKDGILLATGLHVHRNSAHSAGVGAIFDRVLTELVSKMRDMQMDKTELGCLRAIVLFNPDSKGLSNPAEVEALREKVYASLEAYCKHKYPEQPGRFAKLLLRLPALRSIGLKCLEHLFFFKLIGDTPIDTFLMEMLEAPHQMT
Sequence of Oxysterols receptor LXR-alpha (Homo sapiens) (Q13133 whole entry, looked up, the tested form may be a part): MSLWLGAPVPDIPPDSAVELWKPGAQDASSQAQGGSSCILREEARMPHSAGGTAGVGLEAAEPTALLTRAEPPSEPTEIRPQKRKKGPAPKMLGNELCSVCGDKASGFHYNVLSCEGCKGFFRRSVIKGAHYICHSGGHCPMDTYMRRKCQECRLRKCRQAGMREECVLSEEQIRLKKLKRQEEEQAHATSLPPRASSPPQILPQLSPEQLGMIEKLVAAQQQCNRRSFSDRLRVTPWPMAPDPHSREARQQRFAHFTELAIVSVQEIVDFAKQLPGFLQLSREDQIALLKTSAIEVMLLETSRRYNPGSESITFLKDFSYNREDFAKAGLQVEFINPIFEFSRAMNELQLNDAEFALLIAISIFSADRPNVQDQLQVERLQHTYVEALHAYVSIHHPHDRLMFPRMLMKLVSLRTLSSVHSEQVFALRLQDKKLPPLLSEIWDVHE
Sequence of human Phosphodiesterase 10 (PDE10), PDE10A (gene 10846) (Q9Y233 whole entry, looked up): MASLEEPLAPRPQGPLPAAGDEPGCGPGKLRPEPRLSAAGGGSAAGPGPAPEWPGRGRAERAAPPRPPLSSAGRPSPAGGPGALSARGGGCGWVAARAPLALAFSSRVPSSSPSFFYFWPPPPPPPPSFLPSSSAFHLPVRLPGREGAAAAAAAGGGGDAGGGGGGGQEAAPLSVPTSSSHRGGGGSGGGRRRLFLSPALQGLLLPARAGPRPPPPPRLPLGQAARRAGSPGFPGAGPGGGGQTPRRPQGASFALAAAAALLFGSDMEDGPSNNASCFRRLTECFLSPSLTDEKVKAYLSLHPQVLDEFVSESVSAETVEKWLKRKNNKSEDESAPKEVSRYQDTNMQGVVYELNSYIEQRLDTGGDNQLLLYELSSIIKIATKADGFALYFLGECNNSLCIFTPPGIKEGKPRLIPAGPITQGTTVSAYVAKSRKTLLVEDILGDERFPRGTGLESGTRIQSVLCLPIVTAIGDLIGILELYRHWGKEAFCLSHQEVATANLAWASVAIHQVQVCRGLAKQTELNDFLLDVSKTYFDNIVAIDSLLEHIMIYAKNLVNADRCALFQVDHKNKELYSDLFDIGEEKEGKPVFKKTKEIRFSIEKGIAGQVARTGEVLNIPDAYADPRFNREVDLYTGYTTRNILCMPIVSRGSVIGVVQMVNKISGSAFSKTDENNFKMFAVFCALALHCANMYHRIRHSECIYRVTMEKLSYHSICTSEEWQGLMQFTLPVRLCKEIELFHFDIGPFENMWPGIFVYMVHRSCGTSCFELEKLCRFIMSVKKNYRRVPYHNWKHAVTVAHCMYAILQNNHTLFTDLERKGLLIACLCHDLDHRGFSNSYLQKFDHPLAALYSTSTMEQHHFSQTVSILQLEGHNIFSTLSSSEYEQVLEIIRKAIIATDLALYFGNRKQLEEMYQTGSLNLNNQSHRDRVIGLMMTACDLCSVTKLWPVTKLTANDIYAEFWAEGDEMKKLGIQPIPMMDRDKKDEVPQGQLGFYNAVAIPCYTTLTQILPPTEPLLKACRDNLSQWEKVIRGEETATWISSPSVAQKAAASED
Sequence of Peroxisome proliferator-activated receptor gamma (Homo sapiens) (P37231 whole entry, looked up, the tested form may be a part): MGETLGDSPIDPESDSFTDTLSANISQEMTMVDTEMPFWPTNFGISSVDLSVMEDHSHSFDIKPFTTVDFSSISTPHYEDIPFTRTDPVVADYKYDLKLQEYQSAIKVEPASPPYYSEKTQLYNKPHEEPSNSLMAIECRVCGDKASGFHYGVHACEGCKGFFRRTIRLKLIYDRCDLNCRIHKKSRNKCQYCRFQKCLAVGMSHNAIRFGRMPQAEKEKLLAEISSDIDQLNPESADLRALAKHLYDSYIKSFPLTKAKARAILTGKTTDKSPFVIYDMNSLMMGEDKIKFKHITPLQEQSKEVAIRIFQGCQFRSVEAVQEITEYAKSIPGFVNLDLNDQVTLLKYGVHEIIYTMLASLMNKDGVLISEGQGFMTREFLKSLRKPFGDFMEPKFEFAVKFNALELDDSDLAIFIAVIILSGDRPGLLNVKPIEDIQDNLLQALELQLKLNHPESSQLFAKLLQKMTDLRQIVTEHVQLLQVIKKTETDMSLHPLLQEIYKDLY
Sequence of human Peroxisome Proliferator-activated Receptor alpha (PPARa), PPARA (gene 5465) (Q07869 whole entry, looked up, the tested form may be a part): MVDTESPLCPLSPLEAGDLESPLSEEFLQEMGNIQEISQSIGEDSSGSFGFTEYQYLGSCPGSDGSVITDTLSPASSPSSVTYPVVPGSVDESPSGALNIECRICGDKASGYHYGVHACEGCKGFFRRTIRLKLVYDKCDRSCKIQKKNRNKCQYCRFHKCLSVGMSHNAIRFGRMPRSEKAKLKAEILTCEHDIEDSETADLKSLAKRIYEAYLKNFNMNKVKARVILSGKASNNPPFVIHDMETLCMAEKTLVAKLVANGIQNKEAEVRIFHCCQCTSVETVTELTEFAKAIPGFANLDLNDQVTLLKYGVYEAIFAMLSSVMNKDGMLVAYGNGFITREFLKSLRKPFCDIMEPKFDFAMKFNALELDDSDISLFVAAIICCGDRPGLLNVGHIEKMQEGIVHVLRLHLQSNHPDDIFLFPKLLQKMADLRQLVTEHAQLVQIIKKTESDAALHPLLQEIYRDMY
Sequence of Estrogen receptor (Homo sapiens) (P03372 whole entry, looked up): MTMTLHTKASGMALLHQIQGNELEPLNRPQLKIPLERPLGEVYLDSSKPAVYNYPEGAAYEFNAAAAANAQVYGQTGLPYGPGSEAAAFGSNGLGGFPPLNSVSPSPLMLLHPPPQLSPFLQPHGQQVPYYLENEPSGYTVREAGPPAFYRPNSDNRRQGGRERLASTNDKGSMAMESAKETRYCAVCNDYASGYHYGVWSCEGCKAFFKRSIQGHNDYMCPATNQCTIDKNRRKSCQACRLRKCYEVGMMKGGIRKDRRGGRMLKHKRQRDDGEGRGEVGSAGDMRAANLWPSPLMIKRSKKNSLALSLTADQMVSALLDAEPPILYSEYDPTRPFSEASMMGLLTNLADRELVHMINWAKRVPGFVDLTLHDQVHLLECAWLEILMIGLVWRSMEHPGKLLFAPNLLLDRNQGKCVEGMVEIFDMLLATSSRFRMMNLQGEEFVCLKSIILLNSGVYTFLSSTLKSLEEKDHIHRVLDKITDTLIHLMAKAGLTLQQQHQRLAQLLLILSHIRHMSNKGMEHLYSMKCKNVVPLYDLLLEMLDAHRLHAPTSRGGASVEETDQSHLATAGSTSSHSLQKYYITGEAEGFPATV

On to `CC=Cc1ccc2c(c1)OCO2`, for which, in [1], the result was inactive.
As to `O=C(O)c1cc[c]([Hg][Cl])cc1`, the call in assay [2], in assay [1] and in assay [3] was inactive.
`C=CC(=O)OCCCCOC(=O)C=C`: the call in assay [1] was inactive.
As to `O=C(O)CCCc1ccc(N(CCCl)CCCl)cc1`, the call in [4] and in assay [5] was inactive.
On to `O=C1C(Cl)=C(Cl)C(=O)C(Cl)=C1Cl`, for which the compound was called inactive in [6], in assay [7], in assay [5], in assay [3], in assay [9] and in assay [10]. Moreover, the AC50 in assay [8] is 34.4 µM (active).
`COc1cc(OC)c(OC)cc1C=O`: the outcome in [2] and in [3] was inactive.
Consider `CN1C(=O)CCS(=O)(=O)C1c1ccc(Cl)cc1` (configuration not stated), for which the call in assay [2], in assay [4] and in assay [7] was inactive.
As to `CC(C)(C)C(O)C(Oc1ccc(-c2ccccc2)cc1)n1cncn1` (configuration not stated), the call in assay [2] and in [8] was inactive. In [11], the AC50 was 13.4 µM (active).
Take `O=[N+]([O-])O`: the outcome in assay [7], in assay [12], in assay [13], in [14], in assay [15] and in assay [16] was inactive. For the same compound, the result in [17] was inactive.
In the case of `CC(C)COP(=O)(OCC(C)C)OCC(C)C`, the AC50 in assay [8] is 25 µM (active). In assay [10], the compound was called inactive.
In the case of `BrCBr`, the compound was classed as inactive in assay [2], in [6] and in [5].
Regarding `c1ccc(Nc2ccc3ccccc3c2)cc1`, the outcome in assay [4] and in assay [10] was inactive. For the same compound, the AC50 in assay [11] was 13 µM (active).
Take `CCCCCCCCCCCC#N`: the compound was called inactive in [6] and in [18].
With `N#CCCCCC#N`, the call in [1], in [5], in assay [18], in [12], in assay [14] and in assay [15] was inactive. For the same compound, in [17], the call was inactive.
Turning to `Oc1ccc(C2(c3ccc(O)cc3)c3ccccc3-c3ccccc32)cc1`, the call in assay [2], in assay [6] and in [4] was inactive. Also, in assay [3], the AC50 is 0.644 µM (active).
Take `CCCC=NO`: the outcome in assay [6], in assay [1], in assay [4], in assay [19], in assay [20] and in assay [12] was inactive. In addition, the outcome in [13], in [14], in [15], in [16] and in [17] was inactive.
`Nc1ccccc1C(=O)OCCc1ccccc1`: the compound was called inactive in assay [6].
Consider `O=[N+]([O-])C=Cc1ccccc1`, for which the result in assay [1], in assay [5] and in assay [18] was inactive. The AC50 is 25 µM (active) in assay [11] and 2.31 µM (active) in assay [10].
